Measurements from the supplement of paper PMC10981050.
Several values for one entry are separate records, joined by “and”; a condition that tells them apart may be missing. Equal entries are not always repeated. Structures can show the parent of a compound that is named as a salt.

What was measured:
Assay in all cases: cell viability relative to vehicle control; higher = less cytotoxic
Conditions in all cases: 10 µM
K562 = tested on: K562
In short: (§1)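 Screening covered the Selleck bioactive, kinase and epigenetic probe libraries, less identity-inconsistent compounds, on CRISPR-edited mutant clones and isogenic wild-type clones of four leukaemia lines. Cells, at 2000 per well in 50 µL medium, received a single 10 µM acoustically dispensed dose. After 48 h the supernatant was removed and CellTiter-Glo luminescence was read. Viability was analysed in Genedata Screener as percent of the on-plate vehicle control.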

MARIMO = tested on: MARIMO
In short: as §1

MOLM14 = tested on: MOLM14
In short: as §1

OCI-AML2 = tested on: OCI-AML2
In short: as §1

SMILES | cell viability (K562; SRSF2 genotype: SRSF2 P95H/wt) | cell viability (K562; SRSF2 genotype: SRSF2 wt/wt) [%] | cell viability (MARIMO; SRSF2 genotype: SRSF2 P95H/wt) [%] | cell viability (MARIMO; SRSF2 genotype: SRSF2 wt/wt) [%] | cell viability (MOLM14; SRSF2 genotype: SRSF2 P95H/wt) [%] | cell viability (MOLM14; SRSF2 genotype: SRSF2 wt/wt) [%] | cell viability (OCI-AML2; SRSF2 genotype: P95H/wt) [%] | cell viability (OCI-AML2; SRSF2 genotype: wt/wt) [%]
O=C(O)c1cc(=O)[nH]c(=O)[nH]1 [Orotic acid (6-Carboxyuracil)] | 104% and 95.1% | 96.6 | 91.1 | 101 | 95.3 | 95.2 | 95.2 | 96.5
CC(C)C[C@@H]1NC(=O)[C@@H](C(C)C)NC(=O)[C@@H]2CCCN2C(=O)[C@@H](CC(=O)O)NC(=O)[C@@H](Cc2c[nH]c3ccccc23)NC1=O | 101% and 105% | 97 | 101 | 108 | 99 | 101 | 103 | 103
OCC(O)C(O)C(O)C(O)CO (stereo not drawn) [Allitol] | 111% and 98.4% | 111 | 107 | 101 | 108 | 103 | 109 | 99.3
O=C(O)C(S)=Cc1c[nH]c2ccc(F)cc12 | 95.6% and 105% | 97 | 109 | 109 | 85.2 | 98.3 | 106 | 103
C/C=C/C=C/C(=O)O [Sorbic acid] | 92.4% and 92.8% | 92.6 | 90.7 | 99.1 | 99.3 | 101 | 106 | 106
COc1ccc(COc2ccc(Cc3cnc(N)nc3N)cc2OC)cc1 | 83.8% and 84% | 80 | 84 | 92.8 | 86.6 | 88.3 | 66 | 70.3
CCCCCCCC(=O)N[C@H](CN1CCCC1)[C@H](O)c1ccc2c(c1)OCCO2 [Eliglustat (Tartrate)] | 95.2% and 103% | 99.4 | 91.1 | 89.7 | 90 | 99.9 | 94 | 97.1
O=C(NNc1ccccc1)c1ccncc1 | 82.8% and 97.5% | 77.1 | 91.1 | 101 | 93.5 | 89.5 | 92.7 | 97.9
O=C(Nc1ccccc1)N1CCN(c2nc(-c3ccccc3)ns2)CC1 | 79.1% and 89.2% | 91.6 | 87 | 92.7 | 90.5 | 99 | 62.7 | 70.3
COC(=O)N[C@H](C(=O)N1CCC[C@H]1c1nc(-c2ccc3c(c2)O[C@@H](c2ccccc2)n2c-3cc3cc(-c4c[nH]c([C@@H]5CCCN5C(=O)[C@@H](NC(=O)OC)C(C)C)n4)ccc32)c[nH]1)C(C)C [Elbasvir] | 87.7% and 92% | 86.9 | 68.6 | 77.3 | 81.9 | 87.8 | 91 | 88
COC(=O)N[C@H](C(=O)N1CCC[C@H]1c1ncc(-c2ccc(-c3ccc(-c4cnc([C@@H]5CCCN5C(=O)[C@@H](NC(=O)OC)C(C)C)[nH]4)cc3)cc2)[nH]1)C(C)C | 93.2% and 92% | 89.7 | 72.4 | 83.9 | 78.2 | 88.5 | 84.6 | 84.3
CCCOc1ccc(CCc2nc3cc(-c4c(C)noc4C)ccc3n2CCN2CCOCC2)cc1 | 81.1% and 91% | 84.9 | 80.3 | 76.7 | 60.3 | 65 | 59.1 | 73.5
COc1cc(C[C@@H](CO[C@@H]2O[C@H](CO)[C@@H](O)[C@H](O)[C@H]2O)[C@H](CO[C@@H]2O[C@H](CO)[C@@H](O)[C@H](O)[C@H]2O)Cc2ccc(O)c(OC)c2)ccc1O [Secoisolariciresinol diglucoside] | 96.7% and 93.6% | 98.9 | 90 | 101 | 101 | 98.5 | 96.8 | 104
O.O=C([O-])c1ncccc1O.O=C([O-])c1ncccc1[O-].[H+].[O]=[V][OH] [VO-Ohpic trihydrate] | 100% and 92.1% | 95.5 | 106 | 102 | 122 | 110 | 121 | 119
C=CC(=O)Nc1cccc(Oc2nc(Nc3ccc(N4CCN(C)CC4)cc3)nc3ccsc23)c1 | 16.7% and 14.4% | 49.6 | 31.2 | 43.4 | 0.27 | 0.47 | 0.27 | 0.68
CN(C)Cc1ccc(S(=O)(=O)n2ccc(/C=C/C(=O)NO)c2)cc1 [Resminostat (RAS2410)] | 1.83% and 16.1% | 11.8 | 2.94 | 2.37 | 0.76 | 0.51 | 0.72 | 1.22
Cc1ccc(NCCCc2ccccc2)c(N)c1 | 74.3% and 88.2% | 83.1 | 48.2 | 72.4 | 69 | 72.5 | 60.8 | 63.5
COc1cc(O)c2c(=O)c(O[C@@H]3O[C@H](CO)[C@@H](O)[C@H](O)[C@H]3O)c(-c3ccc(O[C@@H]4O[C@H](CO)[C@@H](O)[C@H](O)[C@H]4O)cc3)oc2c1 [Complanatuside] | 105% and 101% | 106 | 108 | 104 | 108 | 106 | 107 | 96.2
COc1ccc(Cn2c3ncnc4c(ncn4Cc4ccc(OC)cc4)c-3nc2=O)cc1 | 1.11% and 1.3% | 0.98 | 4.49 | 17.2 | 9.44 | 2.32 | 4.12 | 5.63
C[n+]1c2n(c(=O)c3ccccc31)CCc1c-2[nH]c2ccccc12 [Dehydroevodiamine hydrochloride] | 94.4% and 99.8% | 89.2 | 91.7 | 100 | 92.8 | 92.9 | 86.8 | 96.2
COc1ccc2cc(C(=O)O)ccc2c1 [6-Methoxy-2-naphthoic acid] | 108% and 98.7% | 94.2 | 92 | 99.7 | 88.6 | 93.8 | 89.4 | 92.4

SMILES | cell viability (K562; SRSF2 genotype: SRSF2 P95H/wt) | cell viability (K562; SRSF2 genotype: SRSF2 wt/wt) [%] | cell viability (MARIMO; SRSF2 genotype: SRSF2 P95H/wt) [%] | cell viability (MARIMO; SRSF2 genotype: SRSF2 wt/wt) [%] | cell viability (MOLM14; SRSF2 genotype: SRSF2 P95H/wt) [%] | cell viability (MOLM14; SRSF2 genotype: SRSF2 wt/wt) [%] | cell viability (OCI-AML2; SRSF2 genotype: P95H/wt) [%] | cell viability (OCI-AML2; SRSF2 genotype: wt/wt) [%]
COc1ccccc1N1CCN(CC(O)COc2cccc3ccccc23)CC1 (stereo not drawn) [Naftopidil (Flivas)] | 74.1% and 86.9% | 79.5 | 66.2 | 71.5 | 64.1 | 72.3 | 83.5 | 84.6
O=c1c2ccccc2oc2ccccc12 [Xanthone (Genicide)] | 102% and 103% | 94.9 | 96.5 | 102 | 105 | 108 | 93.1 | 96.4
C/C(=C(/CCOC(=O)c1ccccc1)SC(=O)c1ccccc1)N(C=O)Cc1cnc(C)nc1N [Dibenzoyl Thiamine] | 103% | 107 | 96.5 | 94 | 90.8 | 102 | 99.1 | 109
O=C(O)c1cc(=O)c2c(OCC(O)COc3cccc4oc(C(=O)O)cc(=O)c34)cccc2o1 [Disodium Cromoglycate] | 93.6% | 95 | 94.8 | 98.5 | 94 | 94.4 | 92.8 | 99
O=C(O)CC1CC(c2ccccc2)=NO1 (stereo not drawn) | 108% and 104% | 103 | 97 | 110 | 97.4 | 99.7 | 89.5 | 95.5
CCC[C@H](NC(=O)[C@@H]1[C@H]2CCC[C@H]2CN1C(=O)[C@@H](NC(=O)[C@@H](NC(=O)c1cnccn1)C1CCCCC1)C(C)(C)C)C(=O)C(=O)NC1CC1 [Telaprevir (VX-950)] | 87.5% and 92% | 80.2 | 68.6 | 86.1 | 89.5 | 99.2 | 85.9 | 98.7
O=C(Nc1cccc(Cl)c1)Nc1ncc(CCNc2ncnc3ccsc23)s1 [SNS-314 Mesylate] | 63.5% and 68.5% | 75.3 | 68.8 | 76.5 | 18.7 | 12.8 | 28.2 | 30.8
CNCC[C@@H](Oc1ccccc1C)c1ccccc1 [Atomoxetine HCl] | 111% and 112% | 108 | 100 | 94.9 | 101 | 106 | 115 | 94.6
CCN1CCC[C@H]1CNC(=O)c1cc(S(N)(=O)=O)ccc1OC [Levosulpiride (Levogastrol)] | 101% and 103% | 108 | 111 | 104 | 109 | 107 | 104 | 93.6
Nc1ccc(-c2ccc3ncc4ccc(=O)n(-c5cccc(C(F)(F)F)c5)c4c3c2)cn1 [Torin 2] | 13.4% and 21.3% | 16.9 | 16.5 | 20.9 | 1.07 | 2.53 | 1.62 | 7.04
OCC(O)C(O)CO (stereo not drawn) [Erythritol] | 100% and 105% | 99.9 | 98.4 | 106 | 101 | 101 | 98.2 | 110
Cc1ccc(C(=O)Nc2ccc(CN3CCN(C)CC3)c(C(F)(F)F)c2)cc1C#Cc1cnc2[nH]ncc2c1 [GZD824 Dimesylate] | 0.41% and 0.25% | 0.26 | 0.31 | 0.33 | 0.15 | 0.17 | 0.16 | 0.2
CN(C)CC/C=C1/c2ccccc2Sc2ccc(Cl)cc21 [Chlorprothixene] | 80.1% and 80.7% | 87.8 | 78.3 | 76.7 | 66.2 | 82.1 | 66.6 | 68.2
Cc1cc(=O)c2c(O)c3c(cc2o1)OC(C)(C)[C@@H](O[C@@H]1O[C@H](CO)[C@@H](O)[C@H](O)[C@H]1O)C3 [Sec-O-Glucosylhamaudol] | 105% and 101% | 114 | 106 | 98.7 | 109 | 101 | 94 | 91.3
CC(=O)[C@H]1CC[C@H]2[C@@H]3CCC4=CC(=O)CC[C@]4(C)[C@H]3CC[C@]12C [Progesterone (Prometrium)] | 78% and 87.7% | 81.7 | 60.7 | 38.8 | 75 | 78.8 | 54.5 | 59.9
Cc1nc(Nc2cnn(C3CCNCC3)c2)nc2c1N(C)C(=O)c1cc3ccccc3cc1N2C | 56% and 67.5% | 60.7 | 50.7 | 63.7 | 15.9 | 5.53 | 19.2 | 22
Cc1cc(-c2cc(C)c(NCCCS(=O)(=O)O)c(C)c2)cc(C)c1N | 106% and 93.5% | 105 | 96.3 | 111 | 100 | 108 | 99.9 | 99
CN1CCc2nc(C(=O)N[C@@H]3C[C@@H](C(=O)N(C)C)CC[C@@H]3NC(=O)C(=O)Nc3ccc(Cl)cn3)sc2C1 [Edoxaban] | 98.2% and 93.3% | 92.5 | 95.7 | 102 | 99.4 | 95.6 | 92.9 | 100
Cc1cccc(CN2CCN(C(c3ccccc3)c3ccc(Cl)cc3)CC2)c1 (stereo not drawn) [Meclizine dihydrochloride] | 87.7% and 94.2% | 91.5 | 92.2 | 105 | 86.2 | 91.2 | 86.4 | 83.2
CN1c2ccccc2C(=O)Nc2cnc(Nc3ccc(N4CCC(O)CC4)cc3)nc21 | 16.4% and 22.1% | 15.7 | 69.5 | 83.9 | 57.2 | 39.6 | 51 | 49.3
